Laboratory results published in PubChem BioAssay (NCI).
Where “and” joins values, the source holds several entries; their conditions need not be identical. Equal entries are not always repeated. This is part of a sample that, as a whole, favours compounds with a hit. Of some 79,000 tested, about 15% had one in any assay. Some structures have more than one record in an assay (separate samples or runs), and their calls can disagree. Calls of active or inactive are those of the source. No stated cut-off is given here; in the data, active means growth inhibition above about 70%; inactive means the rest.

Columns and labels:
[1] = NCI Yeast Anticancer Drug Screen. Data for the rad52 strain (AID 147);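 further: 0% = growth of vehicle-treated control cultures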; settings: S. cerevisiae rad52 mutant growth inhibition, stronger effect = higher value
Method in brief: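 DNA repair-defective yeast; compound exposure; growth scored against vehicle controls.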

[2] = NCI Yeast Anticancer Drug Screen. Data for the wt1 strain (AID 149);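 further: 0% = growth of vehicle-treated wt1 cultures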; settings: S. cerevisiae wt1 strain (SPY 50644) growth inhibition, stronger effect = higher value
Method in brief: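 Each compound is tested on wt1 yeast and the loss of growth versus vehicle gives the inhibition value.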

[3] = NCI Yeast Anticancer Drug Screen. Data for the rad50EPP+ strain (AID 151);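 further: 0% = growth of vehicle-treated control cultures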; settings: S. cerevisiae rad50 mutant strain, stronger effect = higher value
Method in brief: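 rad50EPP+ yeast treated with test compounds. Readout: growth vs vehicle control.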

[4] = NCI Yeast Anticancer Drug Screen. Data for the mgt1 strain (AID 153); settings: S. cerevisiae mgt1 mutant growth inhibition, stronger effect = higher value
Method in brief: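 Growth inhibition relative to vehicle controls was scored for the mgt1 yeast strain after compound exposure.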

[5] = NCI Yeast Anticancer Drug Screen. Data for the rad50 strain (AID 155);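 further: 0% = growth of vehicle-only cultures of the same strain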; settings: S. cerevisiae rad50 strain growth inhibition, stronger effect = higher value
Method in brief: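 Vehicle-treated cultures provide the reference for the growth inhibition reported for compound-exposed, repair-deficient yeast.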

[6] = NCI Yeast Anticancer Drug Screen. Data for the mec2-1 strain (AID 157); settings: S. cerevisiae mec2-1 strain, stronger effect = higher value
Method in brief: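 Growth inhibition is read against vehicle-treated controls after compound exposure of the mec2-1 yeast strain, which is defective in DNA damage repair or cell cycle control.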

[7] = NCI Yeast Anticancer Drug Screen. Data for the rad14 strain (AID 159);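 further: 0% = growth of vehicle-treated control cultures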; settings: S. cerevisiae rad14 strain growth inhibition, stronger effect = higher value
Method in brief: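 Inhibition of growth is reported for a repair-deficient yeast mutant following compound treatment, calculated relative to cultures that received vehicle.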

[8] = NCI Yeast Anticancer Drug Screen. Data for the sgs1 mgt1 strain (AID 161);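 further: 0% = growth of cultures given vehicle only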; settings: S. cerevisiae sgs1 mgt1 strain, stronger effect = higher value
Method in brief: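 Yeast cells carrying a defined DNA-repair defect were exposed to test compounds. Growth inhibition was measured relative to vehicle-treated controls.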

[9] = NCI Yeast Anticancer Drug Screen. Data for the CLN2oe strain (AID 163);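 further: 0% = growth of vehicle-only control cultures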; settings: S. cerevisiae CLN2oe strain, stronger effect = higher value
Method in brief: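 Compound-treated yeast; growth vs vehicle ctrl = % inhibition. Genetically altered strain (cell-cycle control).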

[10] = NCI Yeast Anticancer Drug Screen. Data for the cln2 rad14 strain (AID 165);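 further: 0% = growth equal to vehicle treated cultures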; settings: S. cerevisiae cln2 rad14 strain, stronger effect = higher value
Method in brief: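 Growth inhibition, relative to vehicle-treated controls, is the read-out. The test organism is a yeast strain with defined genetic alterations, cln2 rad14.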

[11] = NCI Yeast Anticancer Drug Screen. Data for the bub3 strain (AID 167); settings: S. cerevisiae bub3 mutant strain, stronger effect = higher value
Method in brief: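 Mutant yeast screening strain plus compound; vehicle-treated cultures serve as the 0% inhibition reference.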

[12] = NCI Yeast Anticancer Drug Screen. Data for the wt2 strain (AID 169); settings: S. cerevisiae wt2 strain growth inhibition, stronger effect = higher value
Method in brief: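 Compound exposure of yeast; growth compared with vehicle controls; inhibition reported.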

[13] = NCI Yeast Anticancer Drug Screen. Data for the mlh1 strain (AID 171);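 further: 0% = growth of vehicle-treated control cultures of the same strain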; settings: S. cerevisiae mlh1 strain growth inhibition, stronger effect = higher value
Method in brief: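 Compounds are applied to a genetically altered yeast strain, and its growth is compared with that of vehicle-treated cultures to give percent inhibition.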

[14] = NCI Yeast Anticancer Drug Screen. Data for the sgs1 strain (AID 173);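 further: 0% = growth of vehicle-only control cultures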; settings: S. cerevisiae sgs1 mutant, stronger effect = higher value
Method in brief: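 Compounds applied to genetically altered yeast; growth compared with vehicle-treated cultures to give % inhibition.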

[15] = NCI Yeast Anticancer Drug Screen. Data for the mlh1 rad18 strain (AID 175); settings: S. cerevisiae mlh1 rad18 strain growth inhibition, stronger effect = higher value
Method in brief: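 Cells of a genetically altered yeast strain, deficient in DNA damage repair, were treated with compound. Their growth was then compared with that of vehicle-treated cultures to give inhibition.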

[16] = NCI Yeast Anticancer Drug Screen. Data for the rad18 strain (AID 177); settings: S. cerevisiae rad18 mutant growth inhibition, stronger effect = higher value
Method in brief: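 Compounds are applied to a repair-deficient yeast strain, and growth is compared with that of vehicle-treated cultures to give percent inhibition.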

[17] = at 5.0 µM (retest, dose inferred, filed as 0.5)
[18] = at 50.0 µM (retest, dose inferred, filed as 5.0)

Measured: growth inhibition

c1ccc2[nH]c(-c3cscn3)nc2c1
inactive: [1]; at 1.2 µM -3% | [1]; at 3.7 µM -3% | [1]; at 11.0 µM -3% | [1]; at 33.0 µM 2% | [1]; at 100.0 µM -1% | [2]; at 1.2 µM -1% | [2]; at 3.7 µM -3% | [2]; at 11.0 µM -2% | [2]; at 33.0 µM -5% | [2]; at 100.0 µM -4% | [3]; at 1.2 µM 0% | [3]; at 3.7 µM 0% | [3]; at 11.0 µM 3% | [3]; at 33.0 µM 16% | [3]; at 100.0 µM 29% | [4]; at 1.2 µM -2% | [4]; at 3.7 µM -2% | [4]; at 11.0 µM -5% | [4]; at 33.0 µM -5% | [4]; at 100.0 µM -7% | [5]; at 1.2 µM -2% | [5]; at 3.7 µM 3% | [5]; [17] -19% | [5]; at 11.0 µM -1% | [5]; at 33.0 µM 4% | [5]; [18] -2% | [5]; at 50.0 µM -4.2% and 39.9% | [5]; at 100.0 µM 11% | [6]; at 1.2 µM -2% | [6]; at 3.7 µM -8% | [6]; [17] -12% | [6]; at 11.0 µM -3% | [6]; at 33.0 µM -6% | [6]; [18] 4% | [6]; at 50.0 µM 7.6% and 38.2% | [6]; at 100.0 µM -8% | [7]; at 1.2 µM -4% | [7]; at 3.7 µM -5% | [7]; at 11.0 µM -3% | [7]; at 33.0 µM -5% | [7]; at 100.0 µM -2% | [8]; [17] -3% | [8]; [18] 13% | [8]; at 50.0 µM -4% and -3% | [9]; at 1.2 µM -7% | [9]; at 3.7 µM -3% | [9]; at 11.0 µM -7% | [9]; at 33.0 µM -11% | [9]; at 100.0 µM -19% | [10]; [17] -25% | [10]; [18] -24% | [10]; at 50.0 µM -19.7% and 32.1% | [11]; at 1.2 µM 6% | [11]; at 3.7 µM 8% | [11]; [17] 5% | [11]; at 11.0 µM 12% | [11]; at 33.0 µM 36% | [11]; [18] 56% | [12]; at 1.2 µM -3% | [12]; at 3.7 µM -3% | [12]; at 11.0 µM -6% | [12]; at 33.0 µM -5% | [12]; at 100.0 µM 0% | [13]; at 1.2 µM -2% | [13]; at 3.7 µM -2% | [13]; at 11.0 µM -7% | [13]; at 33.0 µM -3% | [13]; at 100.0 µM 11% | [14]; at 1.2 µM -1% | [14]; at 3.7 µM -3% | [14]; at 11.0 µM -1% | [14]; at 33.0 µM -3% | [14]; at 100.0 µM -2% | [15]; [17] 14% | [15]; [18] 1% | [15]; at 50.0 µM -37% and 39.7% | [16]; at 1.2 µM -1% | [16]; at 3.7 µM -3% | [16]; at 11.0 µM -2% | [16]; at 33.0 µM 3% | [16]; at 100.0 µM 18%
active: [11]; at 100.0 µM 70%
33.4% (inactive) and 84.8% (active): [11]; at 50.0 µM
